Experimental findings from PubChem BioAssay AID1259343 (VanderVen Lab, College of Veterinary Medicine, Cornell …, 2017) are described below.

Among all 6,200 compounds or so, about 2,900 (47%) were called active. No stated cut-off is given here; in the data, active means inhibition above about 50%; inactive means the rest. The set was probably picked from earlier hits. The list shows a part of the results.

The term inhibition denotes the drop in the measured response relative to a control, in per cent.

This assay in a line: Mycobacterium tuberculosis growth inhibition, primary screen (AID 1259343). The settings on record: inhibition: at 10 µM, hits give high values; outcome: 10 uM.
Regarding `CCOc1ccc(Br)c(C=Nc2ccc3oc(=O)ccc3c2)c1O`, the inhibition was 81.3% (active).

On to `CCCc1cc(=O)[nH]c(-n2nc(C)cc2NC(=O)c2cccc(Cl)c2)n1`, for which the inhibition was 101% (active).

As for `COc1ccc(C(=O)Nc2cc(C)nn2-c2nc(C)c(C)c(=O)[nH]2)c(OC)c1`, the inhibition is 26.6% (inactive).

Regarding `CC(C(=O)Nc1ccc(C#N)cc1)N1CC=C(c2ccccc2)CC1` (stereo not drawn), the inhibition is 49.1% (inactive).

As to `C(=Nn1c(-c2ccccc2)csc1=NCCc1ccccc1)c1ccccn1`, the inhibition was 21.8% (inactive).

For `CCCCc1nc2sc3c(NCCN4CCOCC4)ncnc3c2c2c1COC(C)(C)C2`, the inhibition was 71.5% (active).

Take `Cc1nc2scc(-c3cccs3)c2c(=S)[nH]1`: the inhibition was 85.4% (active).

As for `Cn1nccc1CNC(=O)c1ccc(COc2cc(Cl)ccc2Cl)o1`, the inhibition was 35% (inactive).

As to `Cc1ccc(-c2nnc(SCC(=O)NC3CC3)o2)cc1`, the inhibition is -24.4% (inactive).

For the molecule `Cn1c(=NN=Cc2ccc(OC(F)F)cc2)sc2ccccc21`, the inhibition is -24.6% (inactive).

For the molecule `C[C@]12C=CC(=O)C=C1CC[C@@H]1C2=CC[C@]2(C)[C@@H](C(=O)CN3CCN(c4cc(N5CCCC5)nc(N5CCCC5)n4)CC3)CC[C@@H]12`, the inhibition is 89.9% (active).

On to `O=C(CCc1cccs1)N1CCN(CC2CCCO2)CC1` (stereo not drawn), for which the inhibition was -26.7% (inactive).

`O=C(c1cc(-c2cccs2)on1)N1CCCC1`: the inhibition was 51.3% (active).

Take `O=C(O)c1cc(-c2ccc(Cl)c(Cl)c2)ns1`: the inhibition is 90% (active).

For the molecule `O=C(CCc1ccc(O)cc1)c1c(O)cc(O)cc1O`, the inhibition is 93.3% (active).

Regarding `CC1Cc2cc(-c3cc(CO)no3)ccc2O1` (stereo not drawn), the inhibition is -11.9% (inactive).

In the case of `c1cnc(Sc2ccc3ccccc3c2)nc1`, the inhibition is 32.8% (inactive).

Take `COc1ccc(Br)cc1C=Cc1ccc2cccc(O)c2n1`: the inhibition is 17.6% (inactive).

Regarding `CCc1cc(=O)[nH]c(-n2nc(C)cc2NC(=O)c2cc(OC)c(OC)c(OC)c2)n1`, the inhibition was -22.3% (inactive).

As to `Cc1ncc(CN2CCCC(C(=O)Nc3cccc(-c4ccc(F)cc4)c3)C2)s1` (stereo not drawn), the inhibition was 61.6% (active).

Regarding `Cc1c2ccccc2[nH]c2c1oc1cc(=O)ccc12`, the inhibition was 97.4% (active).

On to `Clc1ccccc1CSc1ncnc2c1nnn2Cc1ccccc1`, for which the inhibition is -14.6% (inactive).

Take `N#CC1=C(N)SC(N)=C(C#N)C1c1ccc(-c2ccccc2)cc1`: the inhibition is 14.3% (inactive).

In the case of `COc1cc(NC(=O)c2ccc3c(c2)NC(=O)C(C)S3)cc(OC)c1` (stereo not drawn), the inhibition is 31.5% (inactive).

With `O=[N+]([O-])c1cnc(Nc2ccc(O)cc2)c([N+](=O)[O-])c1`, the inhibition entry was “inactive”.

With `CC1(C)C(=O)C=C[C@@]2(C)C1C[C@@H](O)[C@]1(C)C2CC[C@@]2(C)[C@H](c3ccoc3)OC(=O)[C@H]3O[C@]321` (stereo partly drawn), the inhibition was 67% (active).

Turning to `CN(Cc1ccc2c(c1)OCCO2)Cc1cc(-c2ccccc2)no1`, the inhibition is 37.6% (inactive).

With `CN=c1scc(C)n1N=Cc1cc(Br)c(O)c(Br)c1`, the inhibition was -24.1% (inactive).

Take `CCc1nc(Nc2cccc(C(F)(F)F)c2)c2ccc(Cl)cc2n1`: the inhibition is 88.9% (active).

Turning to `CCCOC(=O)c1ccc(NC(=O)c2cc(CCC)[nH]n2)cc1`, the inhibition is 65% (active).

For `Fc1ccc(-c2csc(SCc3nnc(-c4ccc(F)cc4)o3)n2)cc1`, the inhibition is 69.3% (active).

For `C=CCOc1ccccc1CN(C(=O)CCl)c1ccc2c(c1)OCCO2`, the inhibition is 37.2% (inactive).

As for `Cc1ccccc1CSc1nc2c(c(=O)n1C)SCC2`, the inhibition was 45.6% (inactive).

As for `CCOC(=O)C1(CCOc2ccccc2)CCN(Cc2cc3ccccc3[nH]2)CC1`, the inhibition result was “inactive”.

With `O=S(=O)(Nc1cccc(Br)c1)c1ccc(Br)s1`, the inhibition was 97.3% (active).

In the case of `O=C(O)c1cc[c]([Hg][Cl])cc1`, the inhibition was 33.6% (inactive).

As to `CC(C)=CCc1c(O)ccc(C(=O)Cc2ccccc2)c1O`, the inhibition was 59.8% (active).

As for `COc1ccc(-n2ccnc2CN2CCc3c([nH]c4ccccc34)C2c2ccccn2)cc1` (stereo not drawn), the inhibition entry is “inactive”.

With `O=C1NC(=S)SC1=Cc1ccccc1OCc1ccccc1`, the inhibition was 102% (active).

For `CC(C)(C)c1nnc2sc(SCC(=O)NCC3CCCCC3)nn2c1=O`, the inhibition was 73.1% (active).

As to `CN(C)c1ccc2cc(NC(=O)C3CC(=O)N(C4CCCC4)C3)ccc2n1` (stereo not drawn), the inhibition is 87.7% (active).

As to `Cc1cccc(N2CCN(C(=O)c3cc(COc4ccc(F)c(F)c4)on3)CC2)n1`, the inhibition was 52.2% (active).

Take `Cc1ccc(OCc2cc(C(=O)N(C)CCc3ccccc3)no2)cc1C`: the inhibition was 93.7% (active).

In the case of `CC(C)=CCc1c(O)cc2occ(-c3ccc4c(c3)OCO4)c(=O)c2c1O`, the inhibition was 68.8% (active).

Consider `Cc1ccn(CC(=O)N2CCC(C(=O)Nc3ccc(Oc4ccccc4F)cc3)CC2)n1`, for which the inhibition is 19.3% (inactive).

In the case of `COc1cc(C=NN=c2sc3ccccc3n2C)cc(Br)c1O`, the inhibition is 10.7% (inactive).

`c1ccc(-c2nnc(CSc3nnc(-c4ccccc4)o3)o2)cc1`: the inhibition is 101% (active).

`CCOC(=O)C(C#N)=NNc1sc(C(=O)OCC)c(C)c1C(=O)OCC`: the inhibition is -20.8% (inactive).

For the molecule `Cc1ccc(S(=O)(=O)N2CCC(NC(=O)C(C)Oc3ccc(Cl)cc3Cl)CC2)cc1` (stereo not drawn), the inhibition was 10.4% (inactive).

Take `COc1ccc(C)cc1-c1csc(NC(=O)C(C)C)n1`: the inhibition is 11.6% (inactive).

Regarding `NC(=O)C1CN(C2CCCCc3ccccc32)CCO1` (stereo not drawn), the inhibition is 49.4% (inactive).

Take `C(=NNC1=Nc2cccc3cccc1c23)c1ccccc1`: the inhibition was 15.1% (inactive).

For `N=c1oc2c([N+](=O)[O-])cc(Cl)cc2cc1-c1nc2ccccc2s1`, the inhibition was -34.4% (inactive).

Turning to `C=C(C)CSc1n[nH]c(=S)s1`, the inhibition was 58.8% (active).

For the molecule `O=c1cnnc(SCc2ccc(C(F)(F)F)cc2)[nH]1`, the inhibition was 84.2% (active).

`CCCCC(CC)CNc1ncnc2sccc12` (stereo not drawn): the inhibition was 59.1% (active).

On to `CCN(CC)c1ncnc(N2CCC(c3ccccc3)CC2)c1N`, for which the inhibition was 56.1% (active).

In the case of `CCCNC(=O)C(C)NC(=O)c1ccc(Oc2ccc(F)cc2)cc1` (stereo not drawn), the inhibition was 62.5% (active).

In the case of `Cc1cc(Cl)ccc1OCC(O)CN1CCN(c2ccccc2)CC1` (stereo not drawn), the inhibition is 51.6% (active).

As to `OCC1(Cc2ccccc2F)CCCN(c2noc(-c3ccccc3)n2)C1` (stereo not drawn), the inhibition was 17.3% (inactive).

Take `O=c1c(NCc2ccc(F)cc2)nccn1Cc1ccc(Cl)cc1`: the inhibition is 96.5% (active).

Regarding `FC(F)(F)COCCCn1nnc(-c2ccsc2)n1`, the inhibition is 79.5% (active).

As for `Cc1cc(OCc2nc(C(=O)NCC(C)C)cs2)ccc1Cl`, the inhibition was 8.24% (inactive).

With `O=C(CCC(F)(F)F)N1CCCC(CCc2ccc(F)cc2F)C1` (stereo not drawn), the inhibition was 66% (active).

Take `Brc1cc2c(cc1CSc1nnc(-c3ccccc3)o1)OCO2`: the inhibition was -11.5% (inactive).

Take `Cc1cc(C)nc(NN=Cc2cc(Br)cc(Br)c2O)n1`: the inhibition is 102% (active).

`Cc1cccc(-c2ccc(CNC(=O)c3ccc(=O)n(C)n3)cc2)c1`: the inhibition was 55.3% (active).

On to `Cc1nc(CCNC(=O)c2cc(COc3ccc4c(c3)CCCC4)on2)sc1C`, for which the inhibition was 67.7% (active).

For `NC(N)=NN=C1c2ccccc2-c2ccccc21`, the inhibition was -74.8% (inactive).

On to `CCCCCCSC1=C(C#N)C(=O)NC(CO)S1` (stereo not drawn), for which the inhibition is 98.9% (active).

Consider `COc1ccc(CC(=O)N2CCC(c3nc(-c4ccc(Cl)cc4F)no3)CC2)cc1`, for which the inhibition was 89% (active).

Take `O=C(Cn1cnc([N+](=O)[O-])n1)Nc1cc(Oc2cccc(Cl)c2)cc([N+](=O)[O-])c1`: the inhibition is -2.49% (inactive).

Regarding `c1ccc(C(Cn2cncn2)NCc2cccs2)cc1` (stereo not drawn), the inhibition is -11.6% (inactive).
